# The panel holds about 83,000 compounds, 20% with a hit somewhere; the sample as a whole holds those more often.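 Negative percent growth values reflect cell death: -40 means 40% of the cells present at the start died, and -100 means all died.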 Unmarked numbers belong to inactive results. Active and inactive are the calls of the source. The calls were made as follows: active = growth percent below 10; inactive = the rest.
# Tested on: MCF7 breast
# Experiment: NCI-60 one-dose screen, 48 h (100 = growth as untreated, 0 = no growth, -100 = all killed)
# Conditions: 10 µM unless noted
row,SMILES,growth
1,O=C1Nc2cc(-c3ccc(NS(=O)(=O)c4ccc(C(F)(F)F)cc4)cc3)ccc2/C1=C/c1ccc[nH]1,0.78% (active)
2,COC(=O)c1c(C(=O)OC)c2c3ccccc3c3ccccc3n2c1C(=O)C(F)(F)F,91.6%
3,COc1cccc(-c2ccc(/C=N/NC(=O)c3[nH]c4ccc(Br)cc4c3-c3ccccc3)s2)c1,1.38% (active)
4,COc1ccc(NC(=O)CSc2nnc(-c3ccc(-c4nc5ccccc5[nH]4)cc3)o2)cc1,13.8%

# Tested on: HCT-116 colon
# Experiment: as above
# Conditions: 10 µM unless noted
row,SMILES,growth
1,COc1ccc2[nH]c(=O)cc(-n3ncc(C(=O)/C=C/c4cc(OC)c(OC)c(OC)c4)c3C)c2c1,-52.9% (active)
2,COc1ccccc1NC(=O)c1ccc(NC(=O)CCl)s1,-68.5% (active)
3,Cc1ccc(C(C)C)cc1Oc1cccc(-c2c(-c3ccc(C(F)(F)F)cc3)ncn2C2CCNCC2)n1,-94.3% (active)
4,O=C(c1ccc(O)cc1)C1[C@H](c2ccc(Cl)cc2)[C@@H](c2ccccc2)NC12C(=O)Nc1ccccc12 (stereo partly drawn),-76.8% (active)
5,COc1c(B(O)O)cccc1-c1nc2ccc3cn[nH]c3c2c2c1CCCC2,28.8%
6,COc1ccc(S(=O)(=O)Nc2ccc(-c3ccc4c(c3)NC(=O)/C4=C\c3ccc[nH]3)cc2)cc1OC,19%
7,Cc1ccc2c(c1)nc(-c1ccccc1)n2CC(=O)N=Nc1c(O)[nH]c2ccc(Cl)cc12,-82.5% (active)
8,Cc1nn(-c2ccccc2)c2nc(C)n(CC(=O)N/N=C/c3ccccc3O)c(=O)c12,24.6%
9,Cc1cc(C)c2[nH]c(=O)c(C(c3nnnn3Cc3ccc4c(c3)OCO4)N3CCN(C)CC3)cc2c1 (stereo not drawn),105%

# From PubChem BioAssay (NCI)
